Results as given in PubChem BioAssay (NCI).
This is part of a sample that, as a whole, favours compounds with a hit. Of some 83,000 tested, about 20% had one in any assay.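 Single-dose data. Exposure time 48 hours. Values below 10 considered active.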 Unmarked numbers belong to inactive results. Activity calls are given as the source filed them.

Tested on: HL-60(TB) leukemia
Assay: NCI-60 one-dose screen, 48 h (100 = growth as untreated, 0 = no growth, -100 = all killed)
Conditions: 10 µM unless noted

Row | SMILES | growth
1 | O=C(/C=C/c1ccc(O)c(O)c1)NC1CCOC1O (stereo not given) | 99.1%
2 | CCOc1ccc(/C=N/NC(=O)Cn2nc(Cc3ccccc3)c3onc(C)c3c2=O)cc1 | 89.7%
3 | COC(=O)c1c(C(=O)OC)c2n(c1C)[C@@H]([C@@H](C)[C@H]1CC[C@H]3[C@@H]4CCC5=CC(=O)CC[C@]5(C)[C@H]4CC[C@]13C)SC2 | 7% (active)
4 | Cc1ccc(Cl)cc1NC(=O)N/C(N)=N/c1nc2ccccc2s1 | -44.9% (active)
5 | O=C(Nc1ccc(OCC(=O)c2ccc(Cl)cc2)cc1)Nc1ccc(Cl)c(C(F)(F)F)c1 | 12.5%
